Source: PubChem BioAssay
BoNT F protease: inhibitors of Botulinum neurotoxin F light chain protease. inhibition, % at 10 µM. 0.22% of 360,000 active. Multiplex microsphere protease cleavage assay, flow cytometry; in the data active means inhibition above about 35%, passing the limit was not always enough; inconclusive means no clear call, values can overlap the other calls; further: plate controls were buffer without enzyme for full effect and enzyme alone for no effect
FBA Mtb inh: inhibits M. tuberculosis FBA enzyme. inhibition, % at 1 µM. 2.3% of 360,000 active. purified M. tuberculosis FBA, fluorescence read-out. P9WQA3; in the data active means inhibition above about 27%;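 further: 0% = vehicle and 100% = reference inhibitor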
Target sequence (P9WQA3 whole entry, looked up): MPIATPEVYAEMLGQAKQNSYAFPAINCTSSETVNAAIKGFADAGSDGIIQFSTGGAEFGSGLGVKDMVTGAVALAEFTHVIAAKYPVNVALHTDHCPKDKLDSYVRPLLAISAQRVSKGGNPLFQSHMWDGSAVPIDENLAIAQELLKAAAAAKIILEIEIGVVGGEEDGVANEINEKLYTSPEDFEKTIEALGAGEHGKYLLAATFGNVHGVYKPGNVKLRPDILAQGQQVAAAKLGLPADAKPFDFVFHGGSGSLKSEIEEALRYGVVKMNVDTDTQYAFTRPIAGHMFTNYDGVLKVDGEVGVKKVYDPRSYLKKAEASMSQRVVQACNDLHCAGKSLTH
BoNT-A LC inh2: blocks Botulinum neurotoxin A light chain protease. multiplex microsphere protease substrate cleavage, flow cytometry. inhibition, % at 10 µM. 0.17% of 360,000 active. AID 588499; further: plate controls were buffer without enzyme for full effect and enzyme alone for no effect
Autofluor counter: compound fluorescence in toxin protease inhibitor counterscreen; 3.1% of 360,000 active; compound autofluorescence counterscreen, microsphere flow cytometry; stronger effect = higher value; fluorescence intensity (concentration not given with the values); in the data active means fluorescence intensity above about 16000; inconclusive means no clear call, values can overlap the other calls
Anthrax LF prot: blocks Bacillus anthracis lethal factor protease | inhibition, % at 10 µM | 0.12% of 360,000 active | multiplex microsphere protease cleavage assay, LF; further: plate controls were buffer without enzyme for full effect and enzyme alone for no effect
GDH-TPI counter: GDH-TPI coupled enzyme inhibition counter-screen; inhibition, % at 4.8 µM; 1.2% of 360,000 active; GDH-TPI coupled enzyme counterscreen, NADH absorbance; in the data active means inhibition above about 30%;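 further: 0% = DMSO wells and 100% = wells lacking the enzyme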
Active calls of the source: *; ? = inconclusive; / = no result given. Hits are enriched below; roughly 6.6% of the tested compounds scored in any of these assays. Unless noted, no stated cut-off is given here; in the data, active means inhibition above about 30%; inconclusive means no clear call, values can overlap the other calls; inactive means below that.

SMILES | BoNT F protease | FBA Mtb inh | BoNT-A LC inh2 | Autofluor counter | Anthrax LF prot | GDH-TPI counter
CCOC(=O)C1C(=O)NC(N2CCCCC2)=NC1c1ccccc1 (stereo not drawn) | 1.0 | -1.8 | -0.8 | 22677* | -1.6 | -4.5
C=CCn1c(SCC(=O)NCc2ccco2)nc2ccccc2c1=O | -5.3 | 3.5 | -0.9 | 3795 | -5.7 | 4.4
COc1ccccc1-c1nc(C#N)c(N2CCN(c3cccc(Cl)c3)CC2)o1 | -7.1 | -0.2 | -5.1 | 25154* | -6.4 | 11.2
CCC(C)(C)n1nnnc1C(c1cc2cc(OC)ccc2[nH]c1=O)N1CCc2ccccc21 (stereo not drawn) | 0.1 | 10.7 | 1.7 | 16186* | 1.3 | 8.6
O=C(Nc1ccccc1C(=O)Nc1nccs1)c1ccccc1 | -3.2 | -3.0 | -0.7 | 5607 | -0.3 | /
COc1cccc(/C=N/n2c(N)c(S(=O)(=O)c3cccs3)c3nc4ccccc4nc32)c1OC | -6.5 | 0.9 | -1.8 | 16852* | -1.1 | 9.7
Cc1ccc2cc(CN(CC3CCCO3)C(=O)C(C)C)c(=O)[nH]c2c1 (stereo not drawn) | -3.4 | 3.3 | -0.8 | 23042* | -1.4 | 2.9
CC(C)CC(C(=O)NCC1CCCO1)N(C(=O)Cn1nnc(-c2ccc(F)cc2)n1)c1ccccc1F (stereo not drawn) | -9.1 | -2.2 | -3.0 | 21995* | -4.7 | -9.5
O=[N+]([O-])c1ncn(Cc2c(Cl)cccc2Cl)n1 | -5.7 | -2.0 | -0.3 | 2523 | -1.3 | 0.3
C/C(CC(C)C)=N/Nc1ccc([N+](=O)[O-])cc1[N+](=O)[O-] | / | -4.4 | / | / | / | 6.2
Cc1ccc(CC(=O)NCCN2CCOCC2)cc1 | 35.8* | 2.9 | 2.3 | 3023 | 2.6 | 1.9
COc1ccc(-c2c(C#Cc3ccsc3)c3cc(-c4ccc(OC)nc4)ccc3n2C)cc1 | -2.2 | 1.4 | -0.2 | 3628 | -0.4 | -7.0
Cc1ccc(C)c(-c2nc3ccc(N)cc3[nH]2)c1 | -36.3 | 189.5* | 0.7 | 4380 | -8.9 | -1.9
CCCCn1c(SCC(=O)Nc2cc(C)on2)nc2ccccc2c1=O | -2.3 | 0.2 | -1.8 | 23871* | -0.6 | 2.8
CCCSc1cc(=O)n(-c2ccccc2)nc1C(=O)OCC | -1.5 | 0.6 | 0.3 | 22530* | 3.0 | 13.7
O=C(CSCc1ccccc1)Nc1ccc2c(c1)OCO2 | ? | 3.5 | -0.9 | 4154 | -8.7 | -1.2
CCOc1cc(S(=O)(=O)N2CCC(Cc3ccccc3)CC2)c(OCC)cc1-n1cnnn1 | -9.8 | 7.5 | -1.6 | 7020 | -4.8 | 20.4
C=CCSc1nc(C)cc(/C=C\c2ccccc2)c1C#N | -10.0 | 1.4 | ? | 21811* | -0.1 | -7.7
CC(C)Cc1nc(N2CCN(C(=O)c3ccccc3)CC2)c(C#N)c2c1CCC2 | 1.0 | 12.1 | 0.8 | 5322 | -14.0 | -15.5
CSc1cccc(-c2nnc(NC(=O)c3cccc(N4C(=O)CCC4=O)c3)o2)c1 | -3.2 | -0.2 | -10.3 | 8184 | -5.6 | -0.7
Cn1nnnc1SCC(=O)Nc1ccccc1Br | -0.6 | -2.2 | -0.6 | 6161 | -0.5 | -12.4
O=C(CSc1nncn1-c1ccccc1F)NC1CC1 | -2.0 | 0.0 | 0.1 | 4175 | -2.0 | -5.0
COC(=O)c1sccc1-c1ccc(C(=O)Nc2ccccc2)o1 | 2.3 | -0.8 | ? | 19373* | 1.4 | 14.6
O=C(c1ccc(-c2ccccc2)cc1)c1ccccc1C(=O)N1CCOCC1 | 4.1 | 1.5 | 1.5 | 22303* | -2.0 | 4.4
Cc1ccc(-c2noc(CN(C(=O)C(c3ccccc3)c3ccccc3)C(C)C)n2)cc1 | -7.3 | -2.0 | -2.4 | 23813* | -4.2 | 7.8
SMILES | BoNT F protease | FBA Mtb inh | BoNT-A LC inh2 | Autofluor counter | Anthrax LF prot | GDH-TPI counter
Cc1nn(-c2ccccc2)c2sc(C(=O)OCn3nnc4ccccc4c3=O)cc12 | -2.5 | 1.2 | 0.6 | 6926 | -1.8 | 13.1
COc1cc(OC)cc(C(=O)Nn2cc(C(=O)Nc3c(F)cccc3F)c3ccccc3c2=O)c1 | 17.4 | 2.6 | 3.2 | 2065 | -0.3 | 10.3
Nc1ccc2nc(-c3cccc(-c4nc5ccc(N)cc5[nH]4)c3)[nH]c2c1 | -76.3 | 0.1 | -1.9 | 3075 | -9.1 | 27.2
CCN(CC)c1ccc2c(O)cc(=O)oc2c1 | 1.1 | 22.0 | 0.0 | 3826 | -3.4 | 23.4
CSc1snnc1-c1ccccc1 | -15.8 | 2.4 | -2.2 | 4106 | -9.4 | 2.5
COc1ccc2cc(CN(CC3CCCO3)S(=O)(=O)c3ccccc3Cl)c(=O)[nH]c2c1 (stereo not drawn) | -0.6 | 6.2 | 0.6 | 4939 | -8.7 | 31.9*
COc1cccc(NC(=O)NCCCSC2CCCCC2)c1 | -4.0 | 0.7 | -2.4 | 21430* | -2.9 | -4.2
Cc1ccccc1C(=O)Nc1ccc(C(=O)N/N=C/c2ccc(O)cc2)cc1 | 0.5 | 3.6 | -4.9 | 3414 | -2.1 | 33.8*
CC(=O)Nc1cccc(C(=O)NC2CCCc3c2cnn3-c2cc(C)cc(C)c2)c1 (stereo not drawn) | 9.3 | -2.1 | 0.9 | 5434 | -1.3 | -8.3
COc1ccc(C(=O)C2CCCN(S(=O)(=O)c3ccccc3F)C2)c(C)c1 (stereo not drawn) | -5.8 | 1.6 | -4.5 | 6535 | -1.5 | 3.5
Cc1ccc(C)c(S(=O)(=O)Nc2ccc(C(=O)NCCCN3CCOCC3)cc2)c1 | -2.6 | -0.1 | 3.3 | 5760 | -4.0 | 5.8
CN(C)c1nc2c(c(N)nn2-c2ccc(Cl)cc2)c(=O)o1 | 3.9 | -8.6 | ? | 19528* | 0.8 | -1.9
Cc1ccc(C)c(NC(=O)Cn2cnc3c(oc4ccccc43)c2=O)c1 | 5.2 | 0.7 | -0.3 | 3997 | 3.6 | -3.1
Cc1ccc(-c2nc3c(c(=O)c4ccccc4n3C)c(=O)n2Cc2ccco2)cc1 | ? | 3.4 | 2.6 | ? | 16.7 | 32.4*
O=C(O)c1cc([N+](=O)[O-])ccc1N1CCC(Cc2ccccc2)CC1 | -0.9 | -15.0 | 0.2 | 2515 | -1.5 | 4.2
Cc1cccc(C(=O)N=c2c(C#N)cc3c(=O)n4cccc(C)c4nc3n2Cc2ccco2)c1 | 19.6 | 168.1* | 8.5 | 3674 | 16.9 | 7.8
O=C(CSc1nc2ccccc2o1)N/N=C/c1ccc(O)c(O)c1 | 6.5 | 2.9 | 1.3 | 3785 | -3.2 | 54.4*
CC(C)N(C(=O)Cn1c(SCC(=O)NCc2ccc3c(c2)OCO3)nc2ccccc21)C(C)C | -4.6 | 0.1 | -0.6 | 2945 | 0.4 | 1.7
C=CCc1cc(/C=N/n2cnnc2)cc(OCC)c1O | -7.1 | -1.0 | -0.8 | 9639 | 2.9 | 12.8
C/C(CC(O)c1ccc2ccccc2n1)=N/O (stereo not drawn) | -0.3 | -4.6 | 0.6 | 20613* | -1.1 | 0.7
Cc1cnc(C(=O)OC(C(=O)c2c[nH]c3ccccc23)c2ccccc2)cn1 (stereo not drawn) | 0.3 | -0.2 | -2.9 | 5471 | -0.4 | -6.4
O=C(Cn1nc(-c2ccccc2)ccc1=O)NCCCN1CCOCC1 | -8.5 | 2.5 | 0.1 | 5185 | -4.2 | -3.8
O=c1nc2ccccc2c2n1CC(CN1CCN(c3cccc(Cl)c3)CC1)N2 (stereo not drawn) | -6.1 | -1.5 | -7.2 | 17652* | -1.7 | 4.9
CCC(C)NC(=O)c1ccc(CS(=O)(=O)Cc2ccc(Cl)cc2)o1 (stereo not drawn) | -6.2 | 0.5 | -3.5 | 23433* | -1.8 | 6.8
